High-throughput results deposited in PubChem by The Scripps Research Institute Molecular Screening Center.
hgDAF12 agonist = hgDAF-12 agonism, primary luciferase screen; HEK293 GAL4-hgDAF12 UAS-luciferase reporter, agonist luminescence; normalized to butyrate control; activation, % at 6.8 µM; actives 1.8% (n = 370,000); AID 687014;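 active = activation above a cutoff set at the mean of all screened compounds plus 3 SD, cut at about 10% in these data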;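 note: 0% = DMSO wells and 100% = sodium butyrate wells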
hcDAF-12 act = activators of H. contortus DAF-12 nuclear receptor; HEK293 hcDAF-12 lit1-tk-luc reporter, luminescence; 0% DMSO, 100% Δ7-dafachronic acid; activation, % at 6.8 µM; actives 1.4% (n = 370,000); AID 652067;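 active = activation above the mean of all tested compounds plus 3 SD, cut at about 5.5% in these data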;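 note: 100% = response to 3 µM Δ7-dafachronic acid high control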
DAX1 inh-1 = blocks DAX1 repression of SF-1 activated StAR promoter; HEK293T StAR-luciferase reporter, SF-1/DAX-1 repression relief; inhibition, % at 6.8 µM; actives 1.1% (n = 370,000); AID 652010;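 active = inhibition above the mean over all tested compounds plus 3 SD, cut at about 3.6% in these data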;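 note: 0% = DAX-1 cells with DMSO and 100% = cells lacking DAX-1 with DMSO; higher inhibition means more luminescence from relief of DAX-1 repression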
ssDAF12 agonist = activates DAF-12 receptor from parasite S. stercoralis. AID 652126. actives 1% (n = 370,000). HEK293 ssDAF-12/GRIP1 lit1-tk-luc reporter, luminescence; % of 3 µM dafachronic acid response. activation, % at 6.8 µM;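 active = activation above the mean over all tested compounds plus 3 SD, cut at about 0.9% in these data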;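 note: 0% = DMSO-only wells and 100% = 3 µM delta7-dafachronic acid wells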
DAX1 inh-2 = inhibits human nuclear receptor DAX1. AID 504766. HEK293 Gal4-DAX1 luciferase reporter, luminescence. actives 0.99% (n = 340,000). inhibition, % at 6.75 µM;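 active = inhibition above the mean over all tested compounds plus 3 SD, cut at about 4.2% in these data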;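 note: 0% = DAX1-transfected cells with DMSO and 100% = empty-vector control cells with DMSO; inhibition shows as a rise in luminescence from relieved DAX1 repression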
Target sequence (P51843 207-470 limits assumed): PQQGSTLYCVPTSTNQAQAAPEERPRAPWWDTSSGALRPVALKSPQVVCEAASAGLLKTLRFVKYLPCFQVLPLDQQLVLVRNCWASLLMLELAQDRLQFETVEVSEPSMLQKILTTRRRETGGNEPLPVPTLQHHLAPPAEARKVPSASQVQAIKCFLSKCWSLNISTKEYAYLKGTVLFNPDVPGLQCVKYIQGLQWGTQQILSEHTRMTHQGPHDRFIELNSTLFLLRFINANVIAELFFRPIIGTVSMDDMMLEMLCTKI
* hit, by the source's call; . = no result given. An excerpt weighted towards active compounds, which were near 4.1% of everything screened.

SMILES | hgDAF12 agonist | hcDAF-12 act | DAX1 inh-1 | ssDAF12 agonist | DAX1 inh-2
CCSc1nsc(NC(=O)Nc2ccccc2Cl)n1 | 11* | 0 | 0 | 0 | 1
O=C1CN(C(=O)CN2CCN(S(=O)(=O)c3ccccc3)CC2)c2ccccc2N1 | 0 | 0 | 0 | -1 | 0
CCOC(=O)CON1C(=O)C(C)(C)N(OCC(=O)OCC)C(=O)C1(C)C | -1 | 0 | 1 | 1.0* | 0
CC(O)(c1ccccc1)c1nc(-c2cccc(C(=O)O)c2)cs1 (stereo unspecified) | 11* | 3 | 3 | 0 | .
CC(C)NC(=S)Nc1ccc2[nH]c(=O)[nH]c2c1 | 3 | -2 | 0 | -1 | 4.5*
COc1ccc(-c2nc(CCl)cs2)cc1OC | 0 | 0 | 2 | -1 | 0
O=C(O)CC(NC(=O)Cc1ccc([N+](=O)[O-])cc1)c1ccc2c(c1)OCO2 (stereo unspecified) | -1 | -1 | 0 | 0 | 4.4*
CCCCN(C(=O)c1oc2ccc(OCC)cc2c1C)c1c(N)n(CC(C)C)c(=O)[nH]c1=O | 0 | 2 | 4.2* | -1 | 0
Cc1nc2ccccc2c(=O)n1N | 0 | -1 | 1 | -1 | 1
CCOC(=O)COc1c(Br)cc(/C=C2\SC(=O)N(CC(=O)N3CCCC3)C2=O)cc1OC | -1 | 1 | -1 | -1 | 4.7*
CN(C)c1ccc(C(=O)NC2CCCCN(Cc3ccc(Cl)cc3)C2=O)cc1 (stereo unspecified) | 8 | 3 | 1 | -1 | .
c1ccc(-c2nn[nH]n2)cc1 | -2 | 1 | 0 | -1 | 1
Cc1ccccc1C(=O)NC[C@@H]1CCCN2CCCC[C@H]12 | -2 | 2 | 0 | -2 | 4.5*
O=C(Nc1ccc(Cl)cn1)c1cccc(OCc2ccccc2)c1 | 3 | -2 | 1 | -1 | 0
CC(Cc1c[nH]c2ccccc12)C(=O)O (stereo unspecified) | -1 | 1 | -1 | -1 | 0
COc1cc(/C=N/NC(=O)c2c(C)nc3ccc(Cl)cn23)cc(OC)c1OC | -2 | -1 | -1 | -1 | 5.3*
O=C(CC1CC2CCC1C2)Nc1nc(-c2ccccn2)cs1 (stereo unspecified) | 8 | 6.3* | 0 | -1 | 0
Cc1cc(C)cc(N2C(N)=NC(N)=NC2c2ccccc2F)c1 (stereo unspecified) | -2 | 2 | 0 | -1 | 0
CCOC(=O)N1CCN(C(=O)C[C@H]2C[C@@]3(C(=O)OC)C(=C[C@H](C(C)C)O[C@@H]3C3CC3)N(CCc3ccc(OC)c(OC)c3)C2=O)CC1 | -1 | -3 | 0 | -1 | .
Cc1ccc(-c2nnc(-c3cccs3)o2)cc1 | 11* | 8.8* | 4.4* | 1.4* | 2
O=C(O)c1cccc(N/N=C/c2cccnc2)c1 | 6 | 2 | 2 | 2.3* | -3
COc1ccc(C(C)=O)cc1CSc1nnc(Nc2c(C)cccc2C)s1 | -4 | -1 | -1 | -2 | 4.6*
COC(=O)[C@]12C[C@H](CC(=O)NCc3cccc4ccccc34)C(=O)N(CCC3=CCCCC3)C1=C[C@H](C(C)C)O[C@@H]2C1CC1 | -3 | 0 | 0 | -1 | .
CCN(CC)c1ccc(NC(=O)Nc2ccc(C(C)=O)cc2)cc1 | 2 | 1 | -1 | -1 | -2
COc1cc(C2C(C#N)=C(N)Oc3cc4c(cc32)OCO4)cc(OC)c1OC (stereo unspecified) | -1 | 0 | 4.4* | -1 | 1
SMILES | hgDAF12 agonist | hcDAF-12 act | DAX1 inh-1 | ssDAF12 agonist | DAX1 inh-2
CS(=O)CC(O)(c1ccc(F)cc1)C1CC1 (stereo unspecified) | 0 | -2 | 0 | -1 | 1
COc1cnn(-c2ccc(C)cc2)c(=O)c1Cl | 12* | 3 | 1 | -1 | 0
CCCc1nnn(S(=O)(=O)c2ccc([N+](=O)[O-])cc2)c1CCC | -1 | 0 | 1 | 0 | 5.0*
CCn1c(=O)n2n(c1=O)[C@H]1C[N+](Cc3ccc4c(c3)OCO4)=C(N)NC1=C(C)C2 | 2 | -4 | . | -1 | .
COCCn1c(C)cc(C(=O)CSc2nc3ccccc3c(=O)[nH]2)c1C | 7 | 3 | 2 | 0 | 6.5*
O=C(CSc1nnc(SCc2cccc3ccccc23)s1)c1ccc(F)cc1 | 2 | 0 | 1 | -1 | .
CCCOc1ccc(-c2nnc(-c3ccco3)o2)cc1 | 11* | 4 | 3.7* | 0 | -3
